Screening data: PubChem BioAssay, National Center for Advancing Translational Sciences (NCATS)
Compounds with a hit are over-represented: about 2% of the library has one in this group of screens.
HTT cytoprotect: qHTS Multiplex Assay to Identify Dual Action Probes in a Cell Model of Huntington: Cytoprotection (ATP). PC12 HTT-Q103 induced, cytoprotection, ATP luminescence, 40 h. Potency, µM (titrated, usually from 56.4 µM), without a hit: cytoprotection (ATP increase), most hits filed as activators. actives 0.14% (n = 230,000); note: potency is the fitted concentration of half-maximal effect; % of control where 0% means no effect; nearly all actives have a fitted effect of over 45% in size
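PC12 cells stably carrying ecdysone-inducible Htt exon 1 (Q103)–GFP were induced with 100 nM tebufenozide (final) alongside library compounds in a dose series. Cytoprotection was scored as retained ATP by ATPlite luminescence.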
TRb-SRC2 inh: qHTS for Inhibitors of the Interaction of Thyroid Hormone Receptor and Steroid Receptor Coregulator 2. TRbeta-SRC2 peptide binding, fluorescence polarization; receptor liganded with 1 µM T3. Potency, µM (highest dose often 106 µM), for inactives: at the highest dose activity change, negative = inhibition, actives largely listed as inhibitors. actives 0.065% (n = 280,000). AID 1469, 2008;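 note: potency is the fitted concentration of half-maximal effect; plate controls were bound peptide for no effect and peptide without receptor for full effect; nearly all actives have a fitted effect of over 50% in size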
Target sequence (P10828 whole entry, looked up): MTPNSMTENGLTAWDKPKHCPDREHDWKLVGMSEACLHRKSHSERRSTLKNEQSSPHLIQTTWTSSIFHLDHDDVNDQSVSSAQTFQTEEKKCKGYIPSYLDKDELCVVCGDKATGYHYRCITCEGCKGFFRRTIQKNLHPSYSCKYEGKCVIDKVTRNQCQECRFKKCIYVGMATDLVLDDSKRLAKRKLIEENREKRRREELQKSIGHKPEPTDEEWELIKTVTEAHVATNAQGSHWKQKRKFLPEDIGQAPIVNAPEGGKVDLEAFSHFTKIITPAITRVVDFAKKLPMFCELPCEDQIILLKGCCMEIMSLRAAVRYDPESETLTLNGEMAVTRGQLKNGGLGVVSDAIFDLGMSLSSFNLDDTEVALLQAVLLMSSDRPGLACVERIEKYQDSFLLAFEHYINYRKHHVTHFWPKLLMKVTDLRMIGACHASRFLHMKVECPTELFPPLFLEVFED
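Decrease in fluorescence polarization of 20 nM Texas Red SRC2 coactivator peptide flagged inhibition of its binding to 0.6 uM TRb LBD; 1 uM T3 included, incubation 5 hr, ex 555/em 632 nm.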
FBPA coupling cs: qHTS Assay for Inhibitors of Fructose-1,6-bisphosphate Aldolase from Giardia Lamblia: Coupling assay counterscreen. coupling enzyme system counterscreen, AmpLite Red fluorescence. activity change, negative = inhibition, % at 58.2 µM, hits read low. actives 0.67% (n = 290,000); in the data active = activity change below about -30%; note: % is set by controls: 0 for no effect and ±100 for the full control effect
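First, compound is pin-transferred into glyceraldehyde-3-phosphate coupling-enzyme reagent at 57.5 uM final and held 10 min at RT. Next, substrate, coupling system and AmpLite Red are added. After 20 min RT, fluorescence (525/598 nm) is read.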
JMJD2E inh: qHTS Assay for Inhibitors of Human Jumonji Domain Containing 2E (JMJD2E) | actives 1.6% (n = 230,000) | Potency, µM (titrated, usually from 57.1 µM), without a hit: top-dose activity change, negative = inhibition, usual class: inhibitors | JMJD2E catalytic domain, FDH-coupled NADH fluorescence (FDH is formaldehyde dehydrogenase);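 note: potency is the fitted concentration of half-maximal effect; 0% = wells with enzyme and -100% = buffer wells without enzyme; nearly all actives have a fitted effect of over 50% in size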
Target sequence (B2RXH2 1-337 limits assumed): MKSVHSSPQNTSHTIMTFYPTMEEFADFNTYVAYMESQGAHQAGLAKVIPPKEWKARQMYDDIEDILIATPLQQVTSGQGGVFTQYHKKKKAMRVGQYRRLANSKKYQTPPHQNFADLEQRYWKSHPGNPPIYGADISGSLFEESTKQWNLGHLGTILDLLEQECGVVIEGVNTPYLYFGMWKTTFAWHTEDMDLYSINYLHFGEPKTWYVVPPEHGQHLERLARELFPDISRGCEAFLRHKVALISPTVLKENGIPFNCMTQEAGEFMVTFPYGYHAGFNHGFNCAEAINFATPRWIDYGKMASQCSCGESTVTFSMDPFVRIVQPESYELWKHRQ
HttQ103 aggreg: qHTS Multiplex Assay to Identify Dual Action Probes in a Cell Model of Huntington: Aggregate Formation (GFP). PC12 HttQ103-GFP aggregates, Acumen cytometry, 40 h. Potency, µM (top dose mostly 46.1 µM), inactives show top-dose activity change, negative = inhibition, usual class: inhibitors. actives 1.1% (n = 220,000); note: potency is the fitted concentration of half-maximal effect; % is set by controls: 0 for no effect and ±100 for the full control effect; nearly all actives have a fitted effect of over 60% in size
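Read-out: GFP aggregate count by laser scanning cytometer (488 nm excitation, 500-530 nm emission, 1–25 µm objects >6 SD above background). Cells: PC12, inducible HTTex1-Q103-GFP, 100 nM tebufenozide; compounds titrated.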
TR SRC2 fluor cs: Total Fluorescence Counterscreen for Inhibitors of the Interaction of Thyroid Hormone Receptor and Steroid Receptor Coregulator 2; TRb/SRC2 Texas Red total fluorescence interference; Potency, µM (titrated, usually from 106 µM), for inactives: top-dose fluorescence change, negative = quenching; actives 0.29% (n = 280,000); AID 1479, 2009; active = well fitted curve in either direction with a large enough effect; inconclusive = small, poorly fitted or top-dose-only effect; note: potency is the fitted concentration of half-maximal effect; % is set by controls: 0 for no effect and ±100 for the full control effect
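Flags fluorescent or light-absorbing compounds by total fluorescence, S + 2P, at 555 nm excitation and 632 nm emission. Mixture: 20 nM Texas Red SRC2 peptide, 0.6 uM human TRb LBD, 1 uM T3, 5% DMSO; compound exposure 5 h at ambient temperature.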
Starred values were filed as active, the others as inactive; ? = inconclusive; . = no result given; ! = not active in a repeat; [ ] = another dose, or the depositor's remark. Unless noted, calls come from the whole dose curve; as a rule, active = well fitted curve in the direction sought with a large enough effect; inconclusive = small, poorly fitted or top-dose-only effect, or another doubt; inactive = no such curve, though single readings can be large; an effect the other way counts as inactive or inconclusive.

SMILES | HTT cytoprotect | TRb-SRC2 inh | FBPA coupling cs | JMJD2E inh | HttQ103 aggreg | TR SRC2 fluor cs
Cc1ccc(-c2[nH]ncc2/C=N/n2c(COc3ccccc3)nc3ccccc3c2=O)cc1 | -23%[10 µM] | -5% | -4 | -2% | 3% | 3%
CN1C(=O)CC(NNC(=O)c2ccccc2)C1=O (centres undefined) | -18% | -8% | -3 | -5% | -8% | 3%
Cc1ccc(C(=O)Nc2ccc(Cc3ccncc3)cc2)cc1[N+](=O)[O-] | -49% | 5% | 0 | -1% | 13µM* | -1%
COc1ccc(Nc2cc(C)c3c(O)cccc3n2)cc1 | -28%[10 µM] | 4% | -30* | -27% | -19%[9.22 µM] | -1%
O=C1OCC2OC(O)C(O)C(O)C2OC(=O)c2cc(O)c(O)c(O)c2-c2c(O)c(O)c3oc(=O)c4c(c(O)c(O)c5oc(=O)c2c3c54)-c2c1cc(O)c(O)c2O (centres undefined) | 3%[10 µM] | 0% | -15 | 0.56µM* | -25%[9.22 µM] | -9%
CCOc1ccc(NC(=S)N2CCCN(Cc3cc(C)ccc3C)C2)cc1 | -46% | 6% | -4 | 40% | 28µM* | 5%
C/C(=C\C(C)CC(C)CC(C)C)C1CC(=O)OC1=O (centres undefined) | . | 1%[201 µM] | . | . | . | -4%[201 µM]
Cc1ccc2c(c1C)NC(C(=O)O)C1CC=CC21 (centres undefined) | 1%[10 µM] | -17% | -6 | 20µM* | -9% | -21%
COc1cccc(/C=N/NC(=O)CNC(=O)CCc2ccccc2)c1O | -33%[10 µM] | 4% | 7 | 4µM* | -21%[9.22 µM] | -3%
Cc1ccc(C)c(N2CCN(CCCNC(=O)c3ccc4nc(CCc5ccccc5)oc4c3)CC2)c1 | . | 7% | . | . | . | -2%
CCN(CC)CCOC(=O)C1(c2ccc([N+](=O)[O-])cc2)CCCC1 | 0.32µM*! | -5% | 2 | -4% | . | -1%
N#C/C(=N\Nc1cccc([N+](=O)[O-])c1)C(=O)c1ccc(Br)cc1 | . | -2% | 12 | -3% | 1.8µM* | -10%
Cc1ccc(S(=O)(=O)Nc2cccc3cccnc23)cc1 | -42% | -5% | -14 | 18% | 13µM* | 0%
COc1cc(OC)c(NC(=O)CCCn2nc(C)c3sc4ccccc4c3c2=O)cc1Cl | . | 6% | . | . | . | -3%
O=C1C(Cl)=C(NCCCO)C(=O)c2ccccc21 | -41% | -7% | -38* | -3% | ? | -2%
COc1cc(N/N=C/c2ccccc2O)ncn1 | 34%[10 µM] | 2% | -1 | 25µM* | ? | -25%
CNC[C@@H](SC)c1ccc(O)c(O)c1 | 14%[10 µM] | . | . | . | . | .
COc1ccc(-c2nc(SCC(=O)NCc3nc4ccccc4n3C)n3[nH]c(=O)cc3n2)cc1 | . | 5% | . | . | . | -1%
CCn1c(CN2CCCCC2)nc2cc(NC(=O)COc3ccccc3C(C)(C)C)ccc21 | . | -21% | . | . | . | 282µM*[quencher]
O=C(OCC(=O)c1ccc[nH]1)c1ccccc1 | 7% | -6% | 0 | 0% | 1% | -1%
COc1cc2cc(CN(Cc3nnnn3Cc3ccco3)C3CCCCC3)c(=O)[nH]c2cc1OC | -7% | -13% | -33* | ? | 3% | -16%
CCCCN(CCCC)CCCNC(=O)c1cc(-c2ccc(Cl)s2)nc2ccccc12 | . | -10% | . | . | . | 0.79µM*[quencher]
Nc1ccc(N(CCO)CCO)cc1 | 2%[10 µM] | ? | -38* | 32% | -15%[9.22 µM] | 28%
Cc1ccc(N2C(=O)CC(c3ccccc3F)C3=C2COC3=O)cc1Cl (centres undefined) | . | -2% | . | . | . | 3%
COc1ccc(CNC(=O)Cc2c(C)c3c(cc(C)c4c(C)c(C)oc43)oc2=O)cc1OC | . | -2% | . | . | . | 0%
SMILES | HTT cytoprotect | TRb-SRC2 inh | FBPA coupling cs | JMJD2E inh | HttQ103 aggreg | TR SRC2 fluor cs
O=C1C=C(Nc2cccc3cccnc23)c2ccccc2C1=O | . | . | -65* | . | . | .
Cc1ccc(OCCn2c(Br)nc3c2c(=O)n(C)c(=O)n3C)cc1 | 23%[10 µM] | -2% | -50* | -7% | -29% | -3%
COc1ccc(NC(=O)Cn2c(=O)n(CCC(=O)NCc3ccccc3OC)c(=O)c3ccccc32)cc1Cl | . | -6% | . | . | . | -10%
O=C(c1cc(C(F)(F)F)cc(C(F)(F)F)c1)N1CCC2(CC1)CN(c1ncccn1)C2 | -32% | . | 7 | . | . | .
O=C1Cc2ccccc2C(=O)N1c1ccccc1 | . | . | -1 | . | . | .
CC(C)C(C(=O)Nc1nccs1)c1ccccc1 (centres undefined) | -13% | -13% | -1 | -3% | -30% | 2%
CCCCCCCCSc1nnc(CSc2nc3nc(C)cc(C)n3n2)o1 | -40% | -9% | 2 | 5% | 22µM* | -3%
CCOc1ccc(CNS(=O)(=O)c2ccc(-c3coc(C)n3)cc2)cc1 | . | -11% | . | . | . | 0.0071µM*[quencher]
C/C(=N\Nc1cc(C)nc(-c2ccccc2O)n1)c1ccccc1 | . | 4% | -6 | 4% | . | 2%
Cc1ccc(CNC(=O)c2cn(C)c3ccc(S(=O)(=O)N4CCC(C)CC4)cc3c2=O)cc1 | . | -5% | . | . | . | 0%
Cc1ccccc1CCNC(=O)c1cc2ccccn2n1 | . | 2% | . | . | . | 0%
CCCCn1cc(C(=O)c2cc(Br)ccc2O)cc(C#N)c1=O | -54% | -1% | 7 | 0% | 16µM* | 1%
CCCOc1nc2c(c(=O)n(C)c(=O)n2C)n1C | -5%[10 µM] | 4% | -3 | 10% | -3%[9.22 µM] | 3%
CC(=O)N1CCCC1c1nc2ccccc2n1Cc1cccc(Cl)c1 (centres undefined) | . | 0% | . | . | . | -1%
C=CC1=C(C(=O)O)N2C(=O)C(NC(=O)Cc3ccccc3)C2SC1 (centres undefined) | 5% | -7% | -42* | -12% | ? | 2%
COc1cccc(-c2nc(NC3CC3)c3ccccc3n2)c1 | -50% | . | -2 | . | . | .
O=C(Nc1ccc(Oc2cccnc2)cc1)c1ccccc1Cl | . | -1% | -1 | -6% | 11µM* | -8%
CC1(C)Cc2c(C#N)c(NCc3ccco3)nc(-c3ccco3)c2CO1 | -24%[10 µM] | -5% | -3 | ? | 1µM* | 5%
CC(O)(c1ccc(Cl)cc1)c1ccc(Cl)cc1 | . | -4% | -2 | . | . | 3%
COc1ccc(OC)c(S(=O)(=O)Nc2ccc(Oc3ccccc3)cc2)c1 | -31% | -3% | -5 | 1% | -1% | -1%
CCOc1ccc(C(=O)c2ccncc2)cc1 | -10% | -8% | -1 | 2% | 2% | -1%
COc1ccccc1/C=N/NC(=O)CCSc1ccccc1 | 21%[10 µM] | 0% | -33* | 0% | -4% | 0%
